Out of some 5,500 compounds screened, about 2,000 (36%) were called active. Roughly 18% stayed inconclusive and do not appear here. Cut-off read from the data, not from the text of the source: active = normalized growth mostly below about 0.91 (no sharp cut-off); inconclusive = no clear call, values can overlap the other calls; inactive = mostly above about 0.92. This is one part of the list.
Assay: chemical genetic growth profiling, strain panel (AID 1159580);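 note: tested at 20 µM; growth read once vehicle control cultures reached saturation at 30 °C; 1 = growth at the plate median or of vehicle wells; lower values mean less growth of the strain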
Settings: growth OD

Measured: normalized growth

CN(C)CCCO[C@H]1[C@@H](C(O)CO)OC2OC(C)(C)O[C@@H]21 (some centres not stated)
active: S. cerevisiae deletion strains, locus YKR001C, strain vps1, stronger effect = lower value 0.867 | S. cerevisiae deletion strains, locus YLR418C, strain cdc73, stronger effect = lower value 0.748 | S. cerevisiae deletion strains, locus YMR223W, strain ubp8, stronger effect = lower value 0.902 | S. cerevisiae deletion strains, locus YNL307C, strain MCK1, stronger effect = lower value 0.871 | S. cerevisiae deletion strains, locus YOR184W, strain ser1, stronger effect = lower value 0.872
inactive: S. cerevisiae deletion strains, locus YJR075W, strain HOC1, stronger effect = lower value 0.981 | S. cerevisiae deletion strains, locus YKL009W, strain mrt4, stronger effect = lower value 0.988 | S. cerevisiae deletion strains, locus YKL068W, stronger effect = lower value 0.99 | S. cerevisiae deletion strains, locus YKL085W, strain MDH1 (second series), stronger effect = lower value 1.01 | S. cerevisiae deletion strains, locus YKL085W, strain MDH1, stronger effect = lower value 1.01 | S. cerevisiae deletion strains, locus YKL160W, strain elf1, stronger effect = lower value 0.975 | S. cerevisiae deletion strains, locus YKL190W, strain CNB1, stronger effect = lower value 0.97 | S. cerevisiae deletion strains, locus YKR026C, strain gcn3, stronger effect = lower value 0.991 | S. cerevisiae deletion strains, locus YKR091W, strain srl3, stronger effect = lower value 0.98 | S. cerevisiae deletion strains, locus YLL001W, strain dnm1, stronger effect = lower value 0.94 | S. cerevisiae deletion strains, locus YLL026W, stronger effect = lower value 0.985 | S. cerevisiae deletion strains, locus YLL041C, strain sdh2, stronger effect = lower value 0.993 | S. cerevisiae deletion strains, locus YLR027C, strain aat2, stronger effect = lower value 0.997 | S. cerevisiae deletion strains, locus YLR039C, strain RIC1, stronger effect = lower value 0.993 | S. cerevisiae deletion strains, locus YLR058C, strain SHM2, stronger effect = lower value 0.985 | S. cerevisiae deletion strains, locus YLR102C, strain apc9, stronger effect = lower value 0.988 | S. cerevisiae deletion strains, locus YLR113W, strain HOG1, stronger effect = lower value 0.985 | S. cerevisiae deletion strains, locus YLR221C, strain rsa3, stronger effect = lower value 0.957 | S. cerevisiae deletion strains, locus YLR258W, strain gsy2, stronger effect = lower value 0.998 | S. cerevisiae deletion strains, locus YLR262C, strain YPT6 (second series), stronger effect = lower value 0.978 | S. cerevisiae deletion strains, locus YLR262C, strain YPT6, stronger effect = lower value 1.04 | S. cerevisiae deletion strains, locus YLR268W, strain sec22, stronger effect = lower value 0.945 | S. cerevisiae deletion strains, locus YLR320W, strain mms22, stronger effect = lower value 0.963 | S. cerevisiae deletion strains, locus YLR330W, strain CHS5, stronger effect = lower value 0.995 | S. cerevisiae deletion strains, locus YLR342W, strain FKS1 (second series), stronger effect = lower value 0.896 | S. cerevisiae deletion strains, locus YLR342W, strain FKS1, stronger effect = lower value 0.985 | S. cerevisiae deletion strains, locus YLR357W, strain rsc2, stronger effect = lower value 0.955 | S. cerevisiae deletion strains, locus YLR370C, strain arc18, stronger effect = lower value 0.977 | S. cerevisiae deletion strains, locus YLR371W, strain rom2, stronger effect = lower value 0.993 | S. cerevisiae deletion strains, locus YLR384C, strain iki3, stronger effect = lower value 0.972 | S. cerevisiae deletion strains, locus YML016C, strain PPZ1, stronger effect = lower value 0.979 | S. cerevisiae deletion strains, locus YML032C, strain rad52, stronger effect = lower value 0.945 | S. cerevisiae deletion strains, locus YML120C, strain ndi1, stronger effect = lower value 0.964 | S. cerevisiae deletion strains, locus YML124C, strain tub3, stronger effect = lower value 0.98 | S. cerevisiae deletion strains, locus YMR058W, strain fet3, stronger effect = lower value 0.975 | S. cerevisiae deletion strains, locus YMR078C, strain ctf18, stronger effect = lower value 0.969 | S. cerevisiae deletion strains, locus YMR125W, strain sto1, stronger effect = lower value 0.978 | S. cerevisiae deletion strains, locus YMR129W, stronger effect = lower value 0.993 | S. cerevisiae deletion strains, locus YMR205C, strain PFK2, stronger effect = lower value 0.961 | S. cerevisiae deletion strains, locus YMR231W, strain pep5, stronger effect = lower value 0.991 | S. cerevisiae deletion strains, locus YMR263W, strain SAP30, stronger effect = lower value 0.942 | S. cerevisiae deletion strains, locus YMR307W, strain GAS1, stronger effect = lower value 0.937 | S. cerevisiae deletion strains, locus YNL067W, strain RPL9B, stronger effect = lower value 0.974 | S. cerevisiae deletion strains, locus YNL071W, strain lat1, stronger effect = lower value 1.06 | S. cerevisiae deletion strains, locus YNL128W, strain TEP1, stronger effect = lower value 1 | S. cerevisiae deletion strains, locus YNL153C, strain GIM3, stronger effect = lower value 0.953 | S. cerevisiae deletion strains, locus YNL183C, strain NPR1, stronger effect = lower value 0.945 | S. cerevisiae deletion strains, locus YNL209W, strain ssb2, stronger effect = lower value 0.999 | S. cerevisiae deletion strains, locus YNL233W, strain BNI4, stronger effect = lower value 0.917 | S. cerevisiae deletion strains, locus YNL248C, strain rpa49, stronger effect = lower value 0.983 | S. cerevisiae deletion strains, locus YNL250W, strain rad50, stronger effect = lower value 0.936 | S. cerevisiae deletion strains, locus YNL271C, strain bni1, stronger effect = lower value 0.983 | S. cerevisiae deletion strains, locus YNL298W, strain CLA4, stronger effect = lower value 0.974 | S. cerevisiae deletion strains, locus YNL322C, strain KRE1 (second series), stronger effect = lower value 0.968 | S. cerevisiae deletion strains, locus YNL322C, strain KRE1, stronger effect = lower value 0.991 | S. cerevisiae deletion strains, locus YNR049C, strain mso1, stronger effect = lower value 0.971 | S. cerevisiae deletion strains, locus YNR052C, strain pop2, stronger effect = lower value 0.987 | S. cerevisiae deletion strains, locus YOL006C, strain TOP1, stronger effect = lower value 0.876 | S. cerevisiae deletion strains, locus YOL012C, strain htz1 0.444 | S. cerevisiae deletion strains, locus YOL147C, strain pex11, stronger effect = lower value 0.991 | S. cerevisiae deletion strains, locus YOR001W, strain rrp6, stronger effect = lower value 1.01 | S. cerevisiae deletion strains, locus YOR061W, strain CKA2, stronger effect = lower value 0.995 | S. cerevisiae deletion strains, locus YOR069W, strain VPS5, stronger effect = lower value 0.984 | S. cerevisiae deletion strains, locus YOR070C, strain gyp1, stronger effect = lower value 0.99 | S. cerevisiae deletion strains, locus YOR080W, strain dia2, stronger effect = lower value 0.968 | S. cerevisiae deletion strains, locus YOR083W, strain WHI5, stronger effect = lower value 0.953 | S. cerevisiae deletion strains, locus YOR106W, strain vam3, stronger effect = lower value 0.926 | S. cerevisiae deletion strains, locus YOR136W, strain idh2, stronger effect = lower value 0.966 | S. cerevisiae deletion strains, locus YOR144C, strain elg1, stronger effect = lower value 0.992 | S. cerevisiae deletion strains, locus YOR231W, strain MKK1, stronger effect = lower value 0.97 | S. cerevisiae deletion strains, locus YOR265W, strain rbl2, stronger effect = lower value 0.993 | S. cerevisiae deletion strains, locus YOR270C, strain vph1, stronger effect = lower value 0.925 | S. cerevisiae deletion strains, locus YOR290C, strain snf2, stronger effect = lower value 0.964 | S. cerevisiae deletion strains, locus YOR316C, strain cot1, stronger effect = lower value 0.988 | S. cerevisiae deletion strains, locus YPL051W, strain arl3, stronger effect = lower value 0.985 | S. cerevisiae deletion strains, locus YPL055C, strain LGE1, stronger effect = lower value 0.954 | S. cerevisiae deletion strains, locus YPL078C, strain atp4, stronger effect = lower value 0.973 | S. cerevisiae deletion strains, locus YPL106C, strain sse1, stronger effect = lower value 0.96 | S. cerevisiae deletion strains, locus YPL240C, strain hsp82, stronger effect = lower value 0.985 | S. cerevisiae deletion strains, locus YPL241C, strain CIN2, stronger effect = lower value 0.987 | S. cerevisiae deletion strains, locus YPL256C, strain CLN2, stronger effect = lower value 0.971 | S. cerevisiae deletion strains, locus YPR119W, strain clb2, stronger effect = lower value 0.992 | S. cerevisiae deletion strains, locus YPR141C, strain kar3, stronger effect = lower value 0.99 | S. cerevisiae deletion strains, locus YPR163C, strain tif3, stronger effect = lower value 0.986 | S. cerevisiae deletion strains, locus YPR167C, strain met16, stronger effect = lower value 0.992 | S. cerevisiae deletion strains, strain wtn01, stronger effect = lower value 0.922 | S. cerevisiae strains, strain wild type, stronger effect = lower value 0.909

Source: PubChem BioAssay AID1159580 (chemical genetic matrix, 2015)
